E coli growth-1: bacterial growth inhibition, counter-screen for AddAB inhibitors. E. coli V3065 growth, OD600 absorbance, 18 h. inhibition, % at 11.9 µM. hit rate 0.27% among 330,000. AID 449728;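 active means inhibition above the campaign's mean inhibition across all tested compounds plus 3 SD, cut at about 9.9% in these data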;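 further: uninfected addAB+ strain grown without phage in ampicillin broth; 0% = DMSO wells and 100% = ciprofloxacin 0.95 µg/ml wells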
AddAB inh: less growth of phage-infected E. coli with AddAB; inhibition, % at 11.9 µM; hit rate 0.29% among 330,000; E. coli expressing H. pylori AddAB, absorbance growth; AID 435030; in the data active means inhibition above about 12%;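 further: 0% = vehicle wells of infected cells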
E coli growth-2: E. coli growth inhibition; AID 1053175; hit rate 0.21% among 330,000; OD600 absorbance (concentration not given with the values); Escherichia coli growth, OD600, 23 h; stronger effect = lower value;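 active means OD600 absorbance below the run mean of sample wells minus 3.6 SD, in any replicate, cut at about 0.56 in these data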
Tat export inh: E. coli Tat transport inhibition. E. coli MC4100 TorA-mCherry Tat export, fluorescence. inhibition, % at 10 µM. hit rate 0.036% among 340,000;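 active means mean replicate inhibition at least 50% and at least half of replicates individually reaching 50%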;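 further: exported cargo escapes ClpAP degradation while cytoplasmic cargo is degraded and loses fluorescence; 0% = median of neutral control wells and 100% = median of NaSCN control wells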
phage Ecoli inh: E. coli growth loss with phage present. growth absorbance. inhibition, % at 11.9 µM. hit rate 0.26% among 360,000. AID 651602; in the data active means inhibition above about 11%
* marks the source's active call; other numbers are inactive results; · = not tested or not shown. Hits are enriched below; roughly 0.5% of the tested compounds scored in any of these assays.

SMILES	E coli growth-1	AddAB inh	E coli growth-2	Tat export inh	phage Ecoli inh
Oc1c(CN2CCc3ccccc3C2)cc(Cl)c2cccnc12	0.2	11.3	0.429*	0.2	·
CC(=O)n1cc(C2C=C(C(=O)N3CCN(Cc4ccc5c(c4)OCO5)CC3)OC(OCc3ccc(CO)cc3)C2)c2ccccc21 (centres undefined)	·	·	0.684	·	·
CCOC(=O)Cc1csc(NC(=O)C2CCCN(S(=O)(=O)c3cnc[nH]3)C2)n1 (centres undefined)	14.0*	24.4*	0.727	7.9	1.5
Cc1cc(CNC(=O)C2CC2C(NP(=O)(c2ccccc2)c2ccccc2)c2ccccc2)nn1C (centres undefined)	·	·	0.671	·	·
Cc1cc(C)c(S(=O)(=O)NN=Cc2ccc([N+](=O)[O-])o2)c(C)c1	·	·	0.506*	·	·
O=C1C2C(c3cccc(C=Cc4ccccc4)c3)CC=CC2C(c2ccc3ccccc3c2)N1Cc1ccccc1 (centres undefined)	·	·	0.709	·	·
CC(C)CC1CN=C(N)N1CC1CCCN1CC(C)N1CC(Cc2ccccc2)N(CCc2ccc(Cl)c(Cl)c2)C1=N (centres undefined)	·	·	0.197*	·	·
Cc1sc2cc3c(c(C(=O)c4ccccc4)[n+]2c1C)-c1cccc2cccc-3c12	-0.3	6.2	0.557	·	3.0
COc1cc2cccc(OC)c(=O)c2c(O)c1OC	-1.2	0.5	0.739	-0.8	5.8
CSc1nc2ccc(Cl)cc2[nH]1	2.0	1.4	0.703	5.5	3.7
COc1ccccc1C(=O)NC(=Nc1nc2ccccc2o1)NC(=O)c1ccccc1OC	13.3*	14.0*	0.684	-7.3	3.9
CC(=O)c1ccc(NC(=S)Nc2ccc(Br)c(Cl)c2)cc1	1.4	0.8	0.505*	-13.3	8.5
COc1cccc(/C=N/Nc2ccnc(=O)[nH]2)c1O	12.7*	6.3	·	7.4	2.1
CCN(CC)c1ccc(/C=C/c2ccc3ccc(OC)cc3[n+]2CC)cc1	12.4*	11.8	0.502*	-444.8	7.4
CC(C)C[C@@H]1CN=C(N)N1C[C@@H]1CCCN1C[C@H](C)N1C[C@@H](Cc2ccccc2)N(CCc2ccc(Cl)c(Cl)c2)C1=N	0.0	0.7	·	17.7	·
COc1cc(C=Nn2c(SC)nnc(C(C)(C)C)c2=O)ccc1O	·	·	0.666	·	·
C/C(=N\OCc1nc2ccccc2c(=O)n1/N=C/c1cc(C)cc([N+](=O)[O-])c1O)c1ccccc1	8.5	8.4	·	-1.2	8.6
CCn1cc(C(=O)OCC(=O)c2cc(C)n(-c3ccccc3)c2C)c(=O)c2ccc(C)nc21	-0.5	0.3	0.641	-0.3	-0.1
CC(C)CC1COCCS(=O)(=O)N1Cc1ccccc1F (centres undefined)	·	·	0.712	·	·
CC(=O)NC(c1ccco1)c1cc(Cl)c2cccnc2c1O (centres undefined)	·	·	·	·	5.8
CCCN1C(=O)SC(=Cc2ccc(N3CCOCC3)o2)C1=O	·	·	0.712	·	·
CCC(C)C1CN(C(C)CN2CCCC2CN2C(N)=NCC2Cc2ccccc2)C(=N)N1CCc1ccc(Cl)c(Cl)c1 (centres undefined)	·	·	0.57	·	·
COc1cc(NS(=O)(=O)c2ccc(N)cc2)ncn1	15.5*	21.3*	·	·	·
CCOC(=O)C1=CCC2c3c(c4ccc(OC)cc4n3C)C(=O)C1N2S(=O)(=O)c1ccc(C)cc1 (centres undefined)	·	·	0.663	·	·
Cc1ccsc1C(=O)Nc1nnc(-c2ccco2)o1	-0.6	2.9	0.415*	7.0	10.6
SMILES	E coli growth-1	AddAB inh	E coli growth-2	Tat export inh	phage Ecoli inh
Oc1c(CN2CCCCC2)cc(Br)c2cccnc12	1.5	4.1	0.169*	2.2	8.9
CC(=O)N(N=C1Sc2ccccc2C1=O)c1ccccc1C	·	·	0.685	·	·
Cc1cccc(NN=C(C#N)S(=O)(=O)C(C)(C)C)c1	·	·	0.724	·	·
CC[C@@H](C)[C@@H]1CN([C@@H](CN2CCC[C@H]2CN2C(N)=NC[C@H]2CC(C)C)C(C)C)C(=N)N1CCc1ccc(Cl)c(Cl)c1	5.9	8.1	0.127*	31.1	4.6
CCOC(=O)C1=C(N)n2c(sc(=Cc3cccs3)c2=O)=C(C(=O)OCC)C1c1cccs1 (centres undefined)	·	·	0.74	·	·
CCN1/C(=C/c2ccc3cc(C)ccc3[n+]2CC)Sc2ccc3sccc3c21	-2.7	-1.4	0.326*	-6.9	·
CC(CN1C(=O)C(=O)NCC1Cc1ccc(O)cc1)NC(=O)Cc1ccccc1 (centres undefined)	·	·	0.686	·	·
OCC1NCC(O)C1O (centres undefined)	·	·	0.709	·	·
Cc1ccc(CC(NC(=O)c2ccccc2)C(=O)NC(Cc2ccccc2)C(=O)O)cc1 (centres undefined)	0.4	3.1	0.714	-9.6	1.7
COC(=O)[C@@]12CCCN1C(c1ccc(-c3cccc(Cl)c3)cc1)C1C(=O)N(C)C(=O)C12 (some centres undefined)	·	·	0.704	·	·
O=C(CSc1cccc[n+]1[O-])c1cc(Cl)ccc1Cl	-1.0	4.5	0.123*	0.6	0.4
CC(C)CC(NC(=O)c1nc[nH]c1C(=O)N1CCc2ccccc2C1)C(=O)OC(C)(C)C (centres undefined)	·	·	0.675	·	·
CC(=O)Nc1cccc(C(=O)/C=C/c2ccc[nH]2)c1	10.7*	8.3	0.601	-15.3	7.3
Cc1c(-n2cc(C(=O)O)c(=O)c3cc(F)c(N4CCCC(O)C4)c(F)c32)c(=O)n(-c2ccccc2)n1C (centres undefined)	0.8	2.4	0.717	5.9	0.7
CCOC(=O)C1C2COc3ccc(Br)cc3C2N2C(=O)N(c3ccc(Br)cc3)C(=O)[C@@]12C (some centres undefined)	·	·	0.645	·	·
O=C(COc1ccccc1)NC1C(=O)N2C(C(=O)O)=C(Cl)CSC12 (centres undefined)	2.2	3.4	0.689	0.5	1.2
Cc1ccc(-c2csc(N=C(N)N)n2)c(C)c1	-3.0	-0.6	0.438*	·	1.9
CC1CNC(=O)C(=O)N1CC(Cc1ccc(O)cc1)NC(=O)CC12CC3CC(CC(C3)C1)C2 (centres undefined)	·	·	0.653	·	·
O=C(Nc1ccc([N+](=O)[O-])cc1)Nc1ccc(Cl)cc1F	9.8*	7.0	0.651	-3.0	10.7
COc1cc(C=CC(=O)c2ccc([N+](=O)[O-])o2)ccc1O	·	·	0.548	·	·
Cc1cc(C(=O)NN=Cc2ccc([N+](=O)[O-])s2)n[nH]1	·	·	0.457*	·	·
Cc1cc(N=Nc2ccccc2C(=O)O)c(C)c(C)c1O	10.0*	7.0	0.725	-0.8	1.5
Nc1ncn(C2O[C@H](CO)[C@@H](O)[C@H]2O)c(=O)n1 (some centres undefined)	95.8*	96.5*	·	·	·
CCn1cc(C(=O)O)c(=O)c2cc(Br)ccc21	0.5	0.2	0.557*	-0.8	-0.2
CCC(C)C(N)C1=NC(C(=O)N[C@@H](CC(C)C)C(=O)N[C@H](CCC(=O)[O-])C(=O)N[C@H](C(=O)N[C@H]2CCCCNC(=O)[C@H](CC(N)=O)NC(=O)[C@@H](CC(=O)[O-])NC(=O)[C@H](Cc3cnc[nH]3)NC(=O)[C@@H](Cc3ccccc3)NC(=O)[C@H]([C@@H](C)CC)NC(=O)[C@@H](CCCN)NC2=O)[C@@H](C)CC)CS1.[Zn+2] (some centres undefined)	·	·	·	54.3*	·
O=C(Cc1ccc([N+](=O)[O-])cc1)NCc1cccnc1	-3.5	4.4	0.607	-17.7	-0.2
Cc1cc(C)cc(N=Cc2ccc([N+](=O)[O-])s2)c1	0.4	2.0	0.54*	1.0	8.4
c1coc(CNc2nc3ccccc3s2)c1	2.1	-1.7	0.677	-1.1	1.2
CCn1c(C)nc2cc(C(=O)N/N=C/c3ccc(O)c(O)c3O)ccc21	·	·	·	10.2	21.1*
CCCS(=O)(=O)N1CCCC(C(=O)NCCCN2CCCC2=O)C1 (centres undefined)	10.8*	15.1*	0.681	4.0	-0.1

Assay outcomes (PubChem BioAssay)
